Assay results from ChEMBL document CHEMBL3988442, “University of Dundee, Small-Polar-MMV Screening Library” (2021).
For some assays here: Entries with a potency or affinity are not part of this list.

Legend:
Design in all cases: scale not given: direction of the effect not stated beside the values
[1] = target: Protein translocase subunit SecA (Escherichia coli (strain K12)) (UniProt P10408); test: Assay to Identify E. coli SecA ATPase Inhibitors; format: functional; conditions: 30 µM
[2] = target: T1, Ubiquitin-activating enzyme e1, putative (Leishmania donovani (strain BPK282A1)) (UniProt E9BSI1); test: Leishmania donovani Ubiquitin Activating Enzyme (LdE1); format: functional; conditions: 30 µM
T1 sequence (whole entry): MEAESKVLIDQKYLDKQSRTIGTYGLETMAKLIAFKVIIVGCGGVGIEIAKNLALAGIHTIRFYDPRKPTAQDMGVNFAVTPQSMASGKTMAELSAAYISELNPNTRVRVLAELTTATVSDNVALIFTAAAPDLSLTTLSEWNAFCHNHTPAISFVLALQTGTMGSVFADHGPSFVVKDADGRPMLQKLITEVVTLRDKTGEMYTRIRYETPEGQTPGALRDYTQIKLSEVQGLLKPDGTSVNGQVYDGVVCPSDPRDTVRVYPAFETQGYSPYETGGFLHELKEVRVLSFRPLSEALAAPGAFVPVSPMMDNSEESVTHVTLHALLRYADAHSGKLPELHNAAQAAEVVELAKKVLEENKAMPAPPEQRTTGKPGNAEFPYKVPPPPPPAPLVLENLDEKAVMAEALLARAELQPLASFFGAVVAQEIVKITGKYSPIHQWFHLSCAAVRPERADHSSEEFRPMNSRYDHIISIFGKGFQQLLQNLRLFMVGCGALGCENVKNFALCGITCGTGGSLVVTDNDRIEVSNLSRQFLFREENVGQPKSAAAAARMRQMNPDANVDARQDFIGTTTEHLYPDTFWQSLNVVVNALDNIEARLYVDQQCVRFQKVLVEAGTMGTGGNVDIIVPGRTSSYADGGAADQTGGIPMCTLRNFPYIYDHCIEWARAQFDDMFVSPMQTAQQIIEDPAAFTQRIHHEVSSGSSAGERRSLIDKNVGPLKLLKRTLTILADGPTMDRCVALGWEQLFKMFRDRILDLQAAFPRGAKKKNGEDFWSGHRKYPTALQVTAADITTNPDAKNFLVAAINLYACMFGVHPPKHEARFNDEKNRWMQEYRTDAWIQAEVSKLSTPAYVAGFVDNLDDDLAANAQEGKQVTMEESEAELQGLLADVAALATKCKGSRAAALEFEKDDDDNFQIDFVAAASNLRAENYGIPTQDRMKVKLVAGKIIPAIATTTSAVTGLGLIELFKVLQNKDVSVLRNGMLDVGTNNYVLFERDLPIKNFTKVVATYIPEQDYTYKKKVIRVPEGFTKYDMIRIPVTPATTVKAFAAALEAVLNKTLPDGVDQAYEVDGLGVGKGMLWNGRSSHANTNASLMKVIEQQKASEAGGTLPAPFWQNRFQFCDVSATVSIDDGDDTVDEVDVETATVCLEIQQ

[3] = target: AMP-activated protein kinase, AMPK (Homo sapiens) (UniProt P54646+O43741+P54619+Q9UGJ0+Q9Y478+Q13131+Q9UGI9); test: AMP-dependent Kinase enzyme assay. An in vitro enzyme assay that detects ADP turnover that is directly proportional to AMPK activity. This uses naive AMPK that is activated during the assay with MK-8722; format: functional; conditions: 30 µM
[4] = target: Sialic acid-binding Ig-like lectin 9 (Homo sapiens) (UniProt Q9Y336); test: Hs-Siglec9 ALPHAscreen SOP 20170721; conditions: 10 µM
[5] = tested on: Trypanosoma cruzi; test: Trypanosoma cruzi phosphomannomutase and mannose-1-phosphate guanylyltransferase assay; format: functional; conditions: 10 µM
[6] = target: T2, Arginase-2, mitochondrial (Homo sapiens) (UniProt P78540); test: in vitro enzyme assay to detect the production of urea directly proportional to the activity of Arginase II; format: functional; conditions: 33.3 µM; note: in the data most compounds retested in dose-response had high values
T2 sequence (whole entry): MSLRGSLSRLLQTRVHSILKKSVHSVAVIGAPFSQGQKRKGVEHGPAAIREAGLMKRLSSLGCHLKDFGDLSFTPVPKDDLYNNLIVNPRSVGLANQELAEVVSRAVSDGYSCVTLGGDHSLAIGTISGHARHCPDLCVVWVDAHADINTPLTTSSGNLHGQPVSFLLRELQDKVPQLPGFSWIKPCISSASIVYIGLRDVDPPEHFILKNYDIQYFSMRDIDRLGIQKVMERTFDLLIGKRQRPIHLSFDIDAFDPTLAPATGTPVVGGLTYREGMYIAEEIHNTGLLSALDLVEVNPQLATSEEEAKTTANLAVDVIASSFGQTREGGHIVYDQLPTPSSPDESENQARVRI

[7] = target: T3, Proteasome subunit beta (Trypanosoma cruzi) (UniProt O96673); test: Trypanosoma cruzi proteasome chymotrypsin-like activity (TcProtChymo) assay.; note: in the data most compounds retested in dose-response had high values; format: functional; conditions: 9.37 µM
T3 sequence (whole entry): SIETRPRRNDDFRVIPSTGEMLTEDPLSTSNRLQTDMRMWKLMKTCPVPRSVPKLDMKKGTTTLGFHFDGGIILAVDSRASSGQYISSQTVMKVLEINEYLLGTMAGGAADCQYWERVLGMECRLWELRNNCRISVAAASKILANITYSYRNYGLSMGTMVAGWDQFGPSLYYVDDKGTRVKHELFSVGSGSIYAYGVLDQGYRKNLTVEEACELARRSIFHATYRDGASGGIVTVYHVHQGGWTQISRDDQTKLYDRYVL

[8] = organism: Homo sapiens; test: To identify inhibition of the IFN signalling (Jak-Stat) pathway via expression of an eGFP reporter gene under the control of an IFN-stimulated response element (ISRE) containing MxA promoter.; format: functional; conditions: 30 µM
[9] = target: T4, Tyrosyl-tRNA synthetase, putative (Trypanosoma cruzi (strain CL Brener)) (UniProt Q4DSP6); test: Trypanosoma cruzi tyrosyl tRNA synthetase (TcYRS) _High Tyrosine SOP; format: functional; conditions: 30 µM; note: in the data most compounds retested in dose-response had high values
T4 sequence (whole entry): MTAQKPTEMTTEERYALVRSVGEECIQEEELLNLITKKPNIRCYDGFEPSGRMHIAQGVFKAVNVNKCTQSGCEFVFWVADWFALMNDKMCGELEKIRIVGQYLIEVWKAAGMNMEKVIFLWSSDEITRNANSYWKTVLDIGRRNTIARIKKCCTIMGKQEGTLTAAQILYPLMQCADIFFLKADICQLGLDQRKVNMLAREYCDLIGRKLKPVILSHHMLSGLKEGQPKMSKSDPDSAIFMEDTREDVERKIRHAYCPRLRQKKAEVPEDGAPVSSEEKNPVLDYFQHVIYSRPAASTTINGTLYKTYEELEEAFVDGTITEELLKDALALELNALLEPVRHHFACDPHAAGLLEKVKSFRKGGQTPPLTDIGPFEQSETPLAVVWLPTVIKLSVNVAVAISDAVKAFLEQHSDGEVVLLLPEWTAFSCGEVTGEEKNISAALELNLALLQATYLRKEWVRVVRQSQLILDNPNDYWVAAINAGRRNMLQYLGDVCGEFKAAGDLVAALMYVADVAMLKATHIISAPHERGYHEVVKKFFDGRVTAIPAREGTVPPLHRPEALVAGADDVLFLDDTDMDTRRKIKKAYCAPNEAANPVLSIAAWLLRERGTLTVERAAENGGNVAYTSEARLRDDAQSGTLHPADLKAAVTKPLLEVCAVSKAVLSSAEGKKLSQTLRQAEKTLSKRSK

[10] = target: T4, Tyrosyl-tRNA synthetase, putative (Trypanosoma cruzi (strain CL Brener)); test: Trypanosoma cruzi tyrosyl tRNA synthetase (TcYRS) SOP; format: functional; conditions: 30 µM
[11] = target: Chromo domain-containing protein 1 (Saccharomyces cerevisiae (strain ATCC 204508 / S288c) (Baker's yeast)) (UniProt P32657); test: ScCHD-1 Enzyme Inhibition Assay; format: functional; conditions: 30 µM; note: in the data most compounds retested in dose-response had high values
Chain of Chromo domain-containing protein 1 (Saccharomyces cerevisiae (strain ATCC 204508 / S288c) (Baker's yeast)) (P32657 whole entry, the tested form may be a part): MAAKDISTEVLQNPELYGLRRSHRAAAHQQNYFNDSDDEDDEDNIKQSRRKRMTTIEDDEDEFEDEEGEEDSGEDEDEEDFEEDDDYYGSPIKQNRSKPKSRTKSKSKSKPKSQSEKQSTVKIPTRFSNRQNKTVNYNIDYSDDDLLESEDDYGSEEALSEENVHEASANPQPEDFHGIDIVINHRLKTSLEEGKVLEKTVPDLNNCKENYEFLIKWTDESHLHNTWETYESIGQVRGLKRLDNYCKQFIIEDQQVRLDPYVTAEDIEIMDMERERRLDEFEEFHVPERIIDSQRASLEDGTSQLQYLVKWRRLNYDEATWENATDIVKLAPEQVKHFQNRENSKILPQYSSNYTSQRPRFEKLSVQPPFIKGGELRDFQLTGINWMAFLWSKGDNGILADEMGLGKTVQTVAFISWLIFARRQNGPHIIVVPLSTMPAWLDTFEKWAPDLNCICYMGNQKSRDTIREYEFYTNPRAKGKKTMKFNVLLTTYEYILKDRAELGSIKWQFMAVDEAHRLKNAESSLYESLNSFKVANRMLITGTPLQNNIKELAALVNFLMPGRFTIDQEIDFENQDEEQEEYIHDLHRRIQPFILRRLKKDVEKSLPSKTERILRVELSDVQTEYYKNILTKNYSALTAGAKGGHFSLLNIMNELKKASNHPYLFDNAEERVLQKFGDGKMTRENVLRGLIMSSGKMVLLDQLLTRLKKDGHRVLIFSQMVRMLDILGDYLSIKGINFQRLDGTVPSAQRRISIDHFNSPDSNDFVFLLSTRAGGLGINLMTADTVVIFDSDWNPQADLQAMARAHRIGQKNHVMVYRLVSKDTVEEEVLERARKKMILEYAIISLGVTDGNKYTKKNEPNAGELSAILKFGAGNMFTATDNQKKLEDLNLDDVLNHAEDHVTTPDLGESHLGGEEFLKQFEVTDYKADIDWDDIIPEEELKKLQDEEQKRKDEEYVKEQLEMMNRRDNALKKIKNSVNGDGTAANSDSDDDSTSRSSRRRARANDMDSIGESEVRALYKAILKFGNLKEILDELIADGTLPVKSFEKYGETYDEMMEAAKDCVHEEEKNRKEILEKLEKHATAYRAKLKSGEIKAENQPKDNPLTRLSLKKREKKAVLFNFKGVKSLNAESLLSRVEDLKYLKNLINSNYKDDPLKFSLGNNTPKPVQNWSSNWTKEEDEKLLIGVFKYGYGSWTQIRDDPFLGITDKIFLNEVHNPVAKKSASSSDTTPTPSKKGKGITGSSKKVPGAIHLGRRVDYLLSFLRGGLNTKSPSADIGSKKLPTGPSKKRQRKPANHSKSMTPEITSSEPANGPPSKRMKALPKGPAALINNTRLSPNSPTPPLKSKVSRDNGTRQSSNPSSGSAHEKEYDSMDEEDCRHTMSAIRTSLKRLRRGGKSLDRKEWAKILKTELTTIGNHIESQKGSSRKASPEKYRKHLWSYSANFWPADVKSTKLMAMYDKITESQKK

Chain of Protein translocase subunit SecA (Escherichia coli (strain K12)) (P10408 whole entry): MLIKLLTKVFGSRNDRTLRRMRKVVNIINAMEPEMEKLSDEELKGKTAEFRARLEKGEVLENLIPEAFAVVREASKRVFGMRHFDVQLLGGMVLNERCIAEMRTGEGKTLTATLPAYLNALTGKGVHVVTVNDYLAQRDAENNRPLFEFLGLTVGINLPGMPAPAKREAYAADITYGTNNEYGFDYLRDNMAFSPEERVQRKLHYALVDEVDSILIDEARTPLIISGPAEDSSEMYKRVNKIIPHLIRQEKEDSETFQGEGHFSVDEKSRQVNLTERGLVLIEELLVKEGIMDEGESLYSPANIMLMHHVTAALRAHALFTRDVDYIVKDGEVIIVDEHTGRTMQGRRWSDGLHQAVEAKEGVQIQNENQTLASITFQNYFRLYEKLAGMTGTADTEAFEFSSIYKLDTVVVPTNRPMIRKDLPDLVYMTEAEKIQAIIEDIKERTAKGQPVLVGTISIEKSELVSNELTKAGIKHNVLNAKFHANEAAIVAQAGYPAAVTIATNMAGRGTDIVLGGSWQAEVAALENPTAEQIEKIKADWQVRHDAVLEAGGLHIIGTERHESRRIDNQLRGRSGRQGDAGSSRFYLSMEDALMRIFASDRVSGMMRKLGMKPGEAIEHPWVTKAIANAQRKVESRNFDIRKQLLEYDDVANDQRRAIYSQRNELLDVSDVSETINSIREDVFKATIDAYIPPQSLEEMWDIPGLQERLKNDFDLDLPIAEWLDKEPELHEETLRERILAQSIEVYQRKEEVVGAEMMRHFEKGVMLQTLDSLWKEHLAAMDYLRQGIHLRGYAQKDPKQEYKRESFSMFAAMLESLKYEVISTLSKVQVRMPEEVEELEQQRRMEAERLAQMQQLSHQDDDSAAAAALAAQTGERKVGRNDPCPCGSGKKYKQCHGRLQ
Chain of Sialic acid-binding Ig-like lectin 9 (Homo sapiens) (Q9Y336 whole entry): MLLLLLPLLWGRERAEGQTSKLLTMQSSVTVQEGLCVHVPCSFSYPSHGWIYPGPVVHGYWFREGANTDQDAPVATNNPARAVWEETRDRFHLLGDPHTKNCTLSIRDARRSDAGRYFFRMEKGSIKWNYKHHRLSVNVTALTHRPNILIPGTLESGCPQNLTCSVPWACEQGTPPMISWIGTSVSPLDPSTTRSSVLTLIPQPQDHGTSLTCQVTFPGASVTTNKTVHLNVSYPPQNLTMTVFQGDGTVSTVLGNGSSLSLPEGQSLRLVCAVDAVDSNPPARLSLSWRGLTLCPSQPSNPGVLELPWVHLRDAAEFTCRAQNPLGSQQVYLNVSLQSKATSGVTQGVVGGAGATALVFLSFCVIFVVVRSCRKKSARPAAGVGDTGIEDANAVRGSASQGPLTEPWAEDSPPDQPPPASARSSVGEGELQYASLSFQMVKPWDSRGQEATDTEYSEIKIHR

Row | Compound | Percent Effect [1] | Percent Effect [2] | Percent Effect [3] | Percent Effect [4] | Percent Effect [5] | Percent Effect [6] | Percent Effect [7] | Percent Effect [8] | Percent Effect [9] | Percent Effect [10] | Percent Effect [11]
1 | CNC(=O)[C@@]12CCO[C@@H]1CCN(Cc1scnc1C)C2 | 3.6% | 7.79% | 9.91% | -13.5% | -7.4% | 7.1% | 20.4% | 5.25% | 5.29% | 6.41% | -8.35%
2 | Cn1cc(CN2CCc3onc(COc4cccnc4)c3C2)cn1 | 6.35% | 14.7% | 17.2% | -10.2% | -9.43% | -5.11% | 16.6% | 11.8% | 0% | 5.13% | -10.7%
3 | Cc1nc(C)n(CC2CCCN(CC(=O)Nc3nncs3)C2)n1 (stereo not given) | -2.17% | -2.63% | 3.08% | 5.75% | -2.26% | -1.15% | 4.84% | -3.5% | 1.47% | 0% | -0.768%
4 | Clc1snnc1CN1CCOC(CNc2cccnn2)C1 (stereo not given) | 0.0334% | -2.6% | -5.26% | 8.04% | 5.8% | 5.34% | 1.18% | -0.834% | 4.85% | 12.2% | -5.35%
5 | O=C(c1ccoc1)N1CC[C@@H]2[C@H]1CCC(=O)N2c1ccccc1 | -4.24% | 10.7% | 10.1% | -2.97% | -1.97% | -1.63% | 5.02% | 10.8% | 9.57% | 14.1% | -0.93%
6 | O=C(COc1coc(CN2CCCCC2)cc1=O)NCc1ccccc1 | -1.81% | 7.89% | 6.63% | 2.03% | -4.38% | -4.73% | 18.5% | -0.295% | 4.25% | 10.4% | -5.41%
7 | CS(=O)(=O)CCNC(=O)C1(c2cccc(Cl)c2)CCCCC1 | -7.1% | -1.39% | 0.793% | -3.56% | -1.46% | -2.65% | 6.14% | 13.7% | -4.21% | -7.69% | -0.434%
8 | O=C(C[C@@H]1COC[C@H]2CN(Cc3ccc(F)cc3)C[C@@H]12)N1CCCCO1 | -4.42% | 6.67% | 4.91% | 6.17% | -2.36% | -0.176% | 16.1% | 19% | 2.12% | 7.69% | -5.03%
9 | COCCN1CCC(CNC(=O)c2cc(C)cc(C)c2)C1 (stereo not given) | -6.49% | 10.5% | -7.62% | 15.5% | 6.26% | -1.8% | 8.88% | -10.5% | 6.4% | 13.6% | -4.84%
10 | O=C(NCc1ccoc1)NC1CCCN(c2ncccn2)C1 (stereo not given) | -3.31% | 7.89% | 6.88% | 0.569% | 4.97% | -8.28% | 15.8% | 20.9% | 3.19% | 13% | -3.64%
